# This is part of a sample that, as a whole, favours compounds with a hit. Of some 83,000 tested, about 20% had one in any assay.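 Note: values are percent growth. 100 is the growth of untreated cells, values between 100 and 0 indicate rising inhibition; between -100 and 0 indicates cell death.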 Unmarked numbers belong to inactive results. Calls of active or inactive are those of the source. The calls were made as follows: active = growth percent below 10; inactive = the rest.
# Key:
# Assay in all cases: NCI-60 one-dose screen, 48 h (100 = growth as untreated, 0 = no growth, -100 = all killed)
# Details in all cases: 10 µM unless noted
# T-47D breast = system: T-47D breast
# BT-549 breast = system: BT-549 breast
# MDA-MB-435 melanoma = system: MDA-MB-435 melanoma
# SW-620 colon = system: SW-620 colon
# MCF7 breast = system: MCF7 breast
# HCT-116 colon = system: HCT-116 colon
# HCC-2998 colon = system: HCC-2998 colon
# KM12 colon = system: KM12 colon
SMILES,growth (T-47D breast),growth (BT-549 breast),growth (MDA-MB-435 melanoma),growth (SW-620 colon),growth (MCF7 breast),growth (HCT-116 colon),growth (HCC-2998 colon),growth (KM12 colon)
CC1CC(=O)C2=C(C1)Nc1ccc(Br)cc1CC2c1c[nH]c2ccc(Br)cc12 (stereo not given),33.4%,64.9%,-18.5% (active),33.5%,16.7%,24.2%,69.6%,28.1%
CN1CCN(Cc2ccc(NC(=O)c3cncc(C#Cc4cnc5ccc(OCCCS(C)(=O)=O)nn45)c3)cc2C(F)(F)F)CC1,16.2%,-21.5% (active),-22.7% (active),1.18% (active),-12.8% (active),1.88% (active),-22% (active),-3.51% (active)
COc1ccc(/C=N/NC(=O)CSc2nc(-c3cnccn3)cc(-c3cccs3)c2C#N)cc1OC,93.9%,38%,78.9%,60.8%,53.7%,55.4%,47.3%,51.4%
Cc1cc(C)cc(NC2=C(Cl)C(=O)c3nc(C)ccc3C2=O)c1,-20% (active),66.6%,-78.8% (active),-6.15% (active),-44.4% (active),9.38% (active),77.6%,76.8%
COc1cc(NC(=O)Nc2cccc(-c3cc(=O)c4c(OC)c(OC)c(OC)cc4o3)c2)cc(OC)c1OC,11.9%,31.9%,57.1%,41.3%,40.7%,28.9%,60.7%,38.7%
COc1cc(C(C)=C(c2ccc(OCCN(C)C)cc2)c2ccc(OCCN(C)C)cc2)ccc1F,93.4%,107%,108%,104%,93.8%,107%,100%,109%
CN1CCN(Cc2ccc(NC(=O)c3cncc(C#Cc4cnc5ccc(N)nn45)c3)cc2C(F)(F)F)CC1,60.5%,38.7%,40.5%,0.667% (active),-19.7% (active),1.19% (active),20.7%,3.48% (active)
O=C(Nc1ccc(Cl)c(C(F)(F)F)c1)Nc1ccc2oc(=O)ccc2c1,8.73% (active),78.7%,50.3%,37.3%,11.9%,15.7%,29.2%,19.6%
CCn1c2ccc(/C=N/N(C)S(=O)(=O)CCN(C)C)cc2c2cc(/C=N/N(C)S(=O)(=O)CCN(C)C)ccc21,88.6%,72.4%,62%,30.6%,22.1%,14.3%,63.4%,81.4%
NC(=O)n1c(=O)n(-c2cccc(C(F)(F)F)c2)c(=O)c2cc(-c3ccc(F)cc3F)ccc21,-14% (active),-12.5% (active),0.406% (active),14.1%,0.6% (active),2.24% (active),10.7%,5.24% (active)
O=C(CCCCCCN1CC(=O)N2[C@@H](c3ccc(Cl)s3)c3[nH]c4ccccc4c3C[C@H]2C1=O)NO,27.5%,85.7%,23.9%,33.2%,14.7%,13%,37.6%,71.9%
COC(=O)c1cccc(NC2=C(Cl)C(=O)C(C)=C(C)C2=O)c1,-18.1% (active),96.2%,104%,103%,82%,70.1%,98.2%,49.2%
CCCCCCN1C=C/C(=C\C(=O)n2ccc3ccccc32)c2ccccc21,31.1%,65%,84%,79.2%,29.2%,48.4%,34.6%,67.1%
Cn1cc(-c2cc3ncnc(Nc4ccc(CC(=O)Nc5nc(C(C)(C)C)cs5)cc4)c3s2)cn1,3.67% (active),61.3%,54.6%,53.8%,41.8%,39%,74.6%,13.2%
COc1cc(C(=O)c2cc(C(C)=O)c3c(C)cccn23)cc(OC)c1OC,81.8%,104%,97.3%,104%,82.7%,95.1%,105%,96.5%
COc1ccc(C2C(C#N)=C(/N=C/c3ccc(Cl)cc3)Oc3c2sc2c(C)cccc32)cc1 (stereo not given),17.9%,49.5%,-23.5% (active),31.2%,21.5%,13.4%,16.7%,23.1%
COC(=O)c1cccc(NC2=C(Cl)C(=O)c3nc(C)ccc3C2=O)c1,-28.1% (active),125%,-38.6% (active),0.0392% (active),-35.2% (active),27.2%,105%,106%
O=C(CSc1nc2ccccc2c(=O)n1-c1ccc(Cl)cc1)N/N=C/c1ccc(Oc2ccc(Cl)cc2)cc1,30.1%,-17.7% (active),25.1%,2.62% (active),15.5%,-67.8% (active),20.3%,17.4%
COC(=O)c1ccc(NC2=C(Cl)C(=O)c3nc(C)ccc3C2=O)cc1,31.2%,99%,60.6%,18.3%,30.5%,43.1%,102%,50.3%
CN(C)c1cccc2c(S(=O)(=O)Nc3cccc(-c4csc(NC(=O)CCCCCN5CCN(CCO)CC5)n4)c3)cccc12,82.7%,87.5%,65.6%,98.4%,35.8%,36.2%,90.3%,88.6%
O=C1Nc2ccccc2/C1=C/c1ccc(OCC(=O)c2ccccc2)cc1,97.6%,118%,102%,102%,88.7%,94.4%,105%,99.9%
NS(=O)(=O)c1ccc(Nc2nc(N/N=C/C=C/c3ccccc3)nc(Nc3ccccc3)n2)cc1,18.9%,65.9%,51.6%,51.1%,16%,29.5%,38.3%,55.4%
CCCCc1nc2c(N)nc3ccccc3c2n1Cc1cccc(CN)c1,74%,28.1%,4.8% (active),52.6%,24.8%,23%,59.7%,49.9%
O=C(Nc1ccc(N2CCOCC2)cc1)Nc1ccc2c(ccn2C(=O)c2cccc(F)c2)c1,68.9%,71.7%,68.3%,74.5%,53.2%,24.2%,62.4%,74.1%
N#Cc1c(-c2cccs2)c(C#N)c(=O)n(Cc2nc3ccccc3[nH]2)c1N,74.8%,102%,110%,95.6%,66.1%,100%,116%,102%
COc1ccc(/C=N\NC(=O)c2cnn(CC(O)c3ccccc3)c2N)cc1OCc1ccc(Cl)cc1 (stereo not given),56.9%,109%,78.7%,64.5%,60.8%,49.4%,108%,75%
NS(=O)(=O)c1nnc(/N=C/c2c(O)[nH]c3ccccc23)s1,85.2%,98.8%,103%,106%,87.6%,94.5%,107%,95.4%
Cc1ccc(CSC2=C(Cl)CN(c3ccc(Cl)cc3)C2=O)cc1,96.5%,110%,103%,108%,79.1%,98.5%,105%,106%
CCCNNC(=O)c1ccc(-c2ccc(NC(=O)CCCCCCC(=O)N[C@H](C(=O)N3C[C@H](O)C[C@H]3C(=O)N[C@@H](C)c3ccc(-c4scnc4C)cc3)C(C)(C)C)cc2)cc1,9.23% (active),50.5%,8.72% (active),12.1%,12%,7.95% (active),19.4%,26.7%
C=CCSC1=NC2C(N(CC)C(=O)N2CC)N1/N=C/C=C/c1ccccc1OC (stereo not given),68.9%,79.8%,2.79% (active),69.7%,42.5%,73.7%,97.8%,57.8%

# From PubChem BioAssay (NCI)
